# Assay results published in PubChem BioAssay (NCATS).
# Records with an inconclusive call do not appear. A number with no mark means an inactive call. Calls of active or inactive are those of the source. Calls come from the whole dose curve; as a rule, active = well fitted inhibition curve with a large enough effect; inconclusive = small, poorly fitted or top-dose-only effect; inactive = flat fitted curve, though single readings scatter.
# System: TAB109
# Test: qHTS profiling for inhibitors of Plasmodium falciparum proliferation (AID 504749); note: nearly all actives have a fitted effect of over 60% in size;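 for activity, negative = inhibition: 0% = DMSO vehicle and full inhibition = artemisinin control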
# Conditions: P. falciparum in erythrocytes, SYBR Green DNA, 72 h; series mostly up to 28.7 µM; activity, negative = inhibition: at the top concentration
# Summary of the method: (§1)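 In a 72 h erythrocytic culture (37 C, humidified, 5% CO2) at 2.5% hematocrit and 0.3% starting parasitemia, compounds were tested; SYBR Green I in detergent lysis buffer stained parasite DNA overnight.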
# Potency is the fitted concentration of half-maximal effect.
SMILES,"activity, negative = inhibition",Potency
CC1(C)S[C@@H]2[C@H](NC(=O)[C@@H](NC(=O)N3CCNC3=O)c3ccccc3)C(=O)N2[C@H]1C(=O)O,11.1% [at 12.8 µM],–
COCC(=O)Nc1cc(Sc2ccccc2)ccc1N=C(NC(=O)OC)NC(=O)OC,3.56%,–
CC(O)CO (centres undefined),-0.868%,–
COC(=O)CCC(=O)CN,4.32%,–
CC1=C(/C=C/C(C)=C/C=C/C(C)=C/C=C/C=C(C)/C=C/C=C(C)/C=C/C2=C(C)CCCC2(C)C)C(C)(C)CCC1,0.928%,–
CN=C(NC#N)Nc1ccc(C2=NNC(=O)C[C@@H]2C)cc1,11.8%,–
C[C@H]1C[C@H]2[C@@H]3CCC4=CC(=O)C=C[C@]4(C)[C@@]3(F)[C@@H](O)C[C@]2(C)[C@@]1(O)C(=O)CO,0.752%,–
O=C1C(=O)c2ncccc2-c2cccnc21,–,1000 nM (active)
CCCCCCCCCCCCCC[n+]1ccc(C)cc1,–,2240 nM (active)
COC(C(=O)C(O)C(C)O)C1Cc2cc3cc(OC4CC(OC5CC(O)C(O)C(C)O5)C(O)C(C)O4)c(C)c(O)c3c(O)c2C(=O)C1OC1CC(OC2CC(OC3CC(C)(O)C(O)C(C)O3)C(O)C(C)O2)C(O)C(C)O1 (centres undefined),–,158 nM (active)
CCCCCC(CC)COC(=O)CC(C(=O)OCC(CC)CCCC)S(=O)(=O)O (centres undefined),-0.108%,–
C[C@]12CCC(=O)C=C1CC[C@@H]1[C@@H]2[C@@H](O)C[C@@]2(C)[C@H]1CC[C@]2(O)C(=O)COP(=O)(O)O,-0.647%,–
Cc1cc(C(=O)NNCc2ccccc2)no1,10.9% [at 12.8 µM],–
O=C(O)CCC(=O)C(=O)O,2.42%,–
CCCCCCCCCCCC[n+]1ccc2ccccc2c1,–,631 nM (active)
Cc1cn([C@H]2C[C@H](O)[C@@H](CO)O2)c(=O)[nH]c1=O,3.21%,–

# System: TAB113
# Test: as above
# Conditions: P. falciparum in erythrocytes, SYBR Green DNA, 72 h; series mostly up to 28.7 µM; activity, negative = inhibition: at the top concentration
# Summary of the method: as §1
SMILES,Potency,"activity, negative = inhibition"
CO[C@H](C(=O)[C@@H](O)[C@@H](C)O)C1Cc2cc3cc(O[C@H]4C[C@@H](O[C@H]5C[C@@H](O)[C@H](O)[C@@H](C)O5)[C@@H](O)[C@@H](C)O4)c(C)c(O)c3c(O)c2C(=O)[C@H]1O[C@H]1C[C@@H](O[C@H]2C[C@@H](O[C@H]3C[C@](C)(O)[C@H](O)[C@@H](C)O3)[C@H](O)[C@@H](C)O2)[C@H](O)[C@@H](C)O1 (some centres undefined),89.1 nM (active),–
O=C(O)c1cc(O)c2c(c1)[O][Bi][O]2,–,0.226%
NC(=O)c1ncn(C2OC(CO)C(O)C2O)n1 (centres undefined),–,-13.5%
CC[N+](C)(C)Cc1ccccc1Br,–,1.04% [at 12.8 µM]
Nc1ncnc2c1ncn2[C@@H]1O[C@H](COP(=O)(O)OP(=O)(O)OP(=O)(O)O)[C@@H](O)[C@H]1O,–,12.3%
CCCCCCCCCCCCCCCC(=O)OCC(COC(=O)CCCCCCCCCCCCCCC)OC(=O)CCCCCCCCCCCCCCC,–,1.39%
CCCC(=O)O[C@]1(C(=O)CCl)[C@H](C)C[C@@H]2[C@H]3CCC4=CC(=O)C=C[C@]4(C)[C@@]3(F)C(=O)C[C@@]21C,2510 nM (active),–
CC(C)(C)C(=O)OCOC(=O)[C@@H]1N2C(=O)[C@@H](N=CN3CCCCCC3)[C@H]2SC1(C)C,–,21.1% [at 12.8 µM]
O=S(=O)(O)O,–,-3.51%
Cc1ccccc1OCC(O)CNCCOc1ccc(C(N)=O)cc1 (centres undefined),–,4.19%
CCCCC/C=C\C/C=C\CCCCCCCC(=O)O,–,7.64%
C[C@@H]1CCC2[C@@H](C)[C@@H](O)O[C@@H]3O[C@@]4(C)CC[C@@H]1[C@@]23OO4 (some centres undefined),1.1 nM (active),–
Nc1c(N=Nc2ccc(-c3ccc(N=Nc4cc(S(=O)(=O)O)c5ccccc5c4N)cc3)cc2)cc(S(=O)(=O)O)c2ccccc12,–,-0.878%
CC1(C)S[C@@H]2[C@H](NC(=O)[C@@H](NC(=O)N3CCNC3=O)c3ccccc3)C(=O)N2[C@H]1C(=O)O,–,0.966% [at 12.8 µM]
COCC(=O)Nc1cc(Sc2ccccc2)ccc1N=C(NC(=O)OC)NC(=O)OC,–,-14.3%
CC(O)CO (centres undefined),–,20.2%
COC(=O)CCC(=O)CN,–,1.04%
CC1=C(/C=C/C(C)=C/C=C/C(C)=C/C=C/C=C(C)/C=C/C=C(C)/C=C/C2=C(C)CCCC2(C)C)C(C)(C)CCC1,–,7.49%
CN=C(NC#N)Nc1ccc(C2=NNC(=O)C[C@@H]2C)cc1,–,11.6%
C[C@H]1C[C@H]2[C@@H]3CCC4=CC(=O)C=C[C@]4(C)[C@@]3(F)[C@@H](O)C[C@]2(C)[C@@]1(O)C(=O)CO,–,14.7%
O=C1C(=O)c2ncccc2-c2cccnc21,1780 nM (active),–
CCCCCCCCCCCCCC[n+]1ccc(C)cc1,3980 nM (active),–
COC(C(=O)C(O)C(C)O)C1Cc2cc3cc(OC4CC(OC5CC(O)C(O)C(C)O5)C(O)C(C)O4)c(C)c(O)c3c(O)c2C(=O)C1OC1CC(OC2CC(OC3CC(C)(O)C(O)C(C)O3)C(O)C(C)O2)C(O)C(C)O1 (centres undefined),141 nM (active),–
